{"source": "PubChem BioAssay (NCI)", "assay_in_all_cases": "NCI-60 one-dose screen, 48 h (100 = growth as untreated, 0 = no growth, -100 = all killed)", "details_in_all_cases": "10 µM unless noted", "key": {"[1]": {"test_system": "HCT-15 colon"}, "[2]": {"test_system": "HT29 colon"}, "[3]": {"test_system": "SNB-75 CNS"}, "[4]": {"test_system": "SNB-19 CNS"}, "[5]": {"test_system": "U251 CNS"}, "[6]": {"test_system": "PC-3 prostate"}, "[7]": {"test_system": "SK-MEL-5 melanoma"}, "[8]": {"test_system": "UACC-62 melanoma"}, "[9]": {"test_system": "LOX IMVI melanoma"}, "[10]": {"test_system": "SK-MEL-28 melanoma"}}, "note": "About 83,000 compounds went through this panel and 20% of them were active in at least one assay; those are over-represented in the sample as a whole.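 Cell lines were cultured in 96-well plates, exposed to a single compound concentration, and assessed for percent growth 48 hours later.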 A number with no mark means an inactive call. The source made the active and inactive calls. How the source made its calls: active means growth percent below 10; inactive means the rest."}
{"smiles": "CCC(C)[C@H](NC(=O)Nc1cc(C(F)(F)F)cc(C(F)(F)F)c1)C(=O)N[C@@H](Cc1cn(C)cn1)C(=O)OC", "note": "(stereo not given in full)", "values": [{"measurement": "growth", "setting": "[1]", "result": "-83.2% [100 µM] (active)"}, {"measurement": "growth", "setting": "[2]", "result": "-83.6% [100 µM] (active)"}, {"measurement": "growth", "setting": "[3]", "result": "-100% [100 µM] (active)"}, {"measurement": "growth", "setting": "[4]", "result": "-98.5% [100 µM] (active)"}, {"measurement": "growth", "setting": "[5]", "result": "-98% [100 µM] (active)"}, {"measurement": "growth", "setting": "[6]", "result": "-93.7% [100 µM] (active)"}, {"measurement": "growth", "setting": "[7]", "result": "-97.9% [100 µM] (active)"}, {"measurement": "growth", "setting": "[8]", "result": "-98.8% [100 µM] (active)"}, {"measurement": "growth", "setting": "[9]", "result": "-81.2% [100 µM] (active)"}, {"measurement": "growth", "setting": "[10]", "result": "-95.3% [100 µM] (active)"}]}
{"smiles": "COc1cccc2c1n([O-])c1cccc(OC)c1[n+]2=O", "values": [{"measurement": "growth", "setting": "[1]", "result": 87.6, "unit": "%"}, {"measurement": "growth", "setting": "[2]", "result": 73.5, "unit": "%"}, {"measurement": "growth", "setting": "[3]", "result": 87, "unit": "%"}, {"measurement": "growth", "setting": "[4]", "result": 80.4, "unit": "%"}, {"measurement": "growth", "setting": "[5]", "result": 80, "unit": "%"}, {"measurement": "growth", "setting": "[6]", "result": 57.8, "unit": "%"}, {"measurement": "growth", "setting": "[7]", "result": 72.6, "unit": "%"}, {"measurement": "growth", "setting": "[8]", "result": 84.5, "unit": "%"}, {"measurement": "growth", "setting": "[9]", "result": 64.8, "unit": "%"}, {"measurement": "growth", "setting": "[10]", "result": 72.1, "unit": "%"}]}
{"smiles": "COC(=O)c1ccc2[nH]c(O)c(C(=Nc3ccc(N(C)C(=O)CN4CCN(C)CC4)cc3)c3ccc(N)cc3)c2c1", "values": [{"measurement": "growth", "setting": "[1]", "result": 99.4, "unit": "%"}, {"measurement": "growth", "setting": "[2]", "result": 42.6, "unit": "%"}, {"measurement": "growth", "setting": "[3]", "result": 42.5, "unit": "%"}, {"measurement": "growth", "setting": "[4]", "result": 83.9, "unit": "%"}, {"measurement": "growth", "setting": "[5]", "result": 82.2, "unit": "%"}, {"measurement": "growth", "setting": "[6]", "result": 83.4, "unit": "%"}, {"measurement": "growth", "setting": "[7]", "result": 85.2, "unit": "%"}, {"measurement": "growth", "setting": "[8]", "result": 110, "unit": "%"}, {"measurement": "growth", "setting": "[9]", "result": 74.6, "unit": "%"}, {"measurement": "growth", "setting": "[10]", "result": 87.1, "unit": "%"}]}
{"smiles": "CC(=O)c1nn(-c2ccc(C)cc2)cc1C(=O)c1cc2c(ccc3ccccc32)oc1=O", "values": [{"measurement": "growth", "setting": "[1]", "result": 99.3, "unit": "%"}, {"measurement": "growth", "setting": "[2]", "result": 92.4, "unit": "%"}, {"measurement": "growth", "setting": "[3]", "result": 66.4, "unit": "%"}, {"measurement": "growth", "setting": "[4]", "result": 92.6, "unit": "%"}, {"measurement": "growth", "setting": "[5]", "result": 104, "unit": "%"}, {"measurement": "growth", "setting": "[6]", "result": 87.9, "unit": "%"}, {"measurement": "growth", "setting": "[7]", "result": 95.6, "unit": "%"}, {"measurement": "growth", "setting": "[8]", "result": 78.3, "unit": "%"}, {"measurement": "growth", "setting": "[9]", "result": 90.5, "unit": "%"}, {"measurement": "growth", "setting": "[10]", "result": 96.7, "unit": "%"}]}
{"smiles": "COc1ccc(C2=NN(C(=O)c3cc(-c4ccc(C)cc4)nc4ccccc34)C(c3cc(-c4ccccc4)nn3-c3ccccc3)C2)cc1", "note": "(stereo not given)", "values": [{"measurement": "growth", "setting": "[1]", "result": 82.6, "unit": "%"}, {"measurement": "growth", "setting": "[2]", "result": 105, "unit": "%"}, {"measurement": "growth", "setting": "[3]", "result": 88.3, "unit": "%"}, {"measurement": "growth", "setting": "[4]", "result": 83, "unit": "%"}, {"measurement": "growth", "setting": "[5]", "result": 85.3, "unit": "%"}, {"measurement": "growth", "setting": "[6]", "result": 74.7, "unit": "%"}, {"measurement": "growth", "setting": "[7]", "result": 97.8, "unit": "%"}, {"measurement": "growth", "setting": "[8]", "result": 83.5, "unit": "%"}, {"measurement": "growth", "setting": "[9]", "result": 80.6, "unit": "%"}, {"measurement": "growth", "setting": "[10]", "result": 93.8, "unit": "%"}]}
{"smiles": "COc1ccc(-c2nc(SCC(C)C)nc(Nc3ccc(C(=O)O)cc3)c2C#N)cc1", "values": [{"measurement": "growth", "setting": "[1]", "result": 33, "unit": "%"}, {"measurement": "growth", "setting": "[2]", "result": 94.7, "unit": "%"}, {"measurement": "growth", "setting": "[3]", "result": 88.6, "unit": "%"}, {"measurement": "growth", "setting": "[4]", "result": 98.1, "unit": "%"}, {"measurement": "growth", "setting": "[5]", "result": 94.8, "unit": "%"}, {"measurement": "growth", "setting": "[6]", "result": 82.3, "unit": "%"}, {"measurement": "growth", "setting": "[7]", "result": 63.3, "unit": "%"}, {"measurement": "growth", "setting": "[8]", "result": 99.3, "unit": "%"}, {"measurement": "growth", "setting": "[9]", "result": 88, "unit": "%"}, {"measurement": "growth", "setting": "[10]", "result": 25.5, "unit": "%"}]}
{"smiles": "CCC1(CC)C(OC)NC(Br)=C(C#N)C1(C#N)C(N)=O", "note": "(stereo not given)", "values": [{"measurement": "growth", "setting": "[1]", "result": 114, "unit": "%"}, {"measurement": "growth", "setting": "[2]", "result": 105, "unit": "%"}, {"measurement": "growth", "setting": "[3]", "result": 99.3, "unit": "%"}, {"measurement": "growth", "setting": "[4]", "result": 110, "unit": "%"}, {"measurement": "growth", "setting": "[5]", "result": 104, "unit": "%"}, {"measurement": "growth", "setting": "[6]", "result": 107, "unit": "%"}, {"measurement": "growth", "setting": "[7]", "result": 109, "unit": "%"}, {"measurement": "growth", "setting": "[8]", "result": 99.5, "unit": "%"}, {"measurement": "growth", "setting": "[9]", "result": 101, "unit": "%"}, {"measurement": "growth", "setting": "[10]", "result": 114, "unit": "%"}]}
{"smiles": "Cc1nc2ccccc2c(=O)n1-c1cccc(OCc2cn(-c3cccc(O)c3)nn2)c1", "values": [{"measurement": "growth", "setting": "[1]", "result": 107, "unit": "%"}, {"measurement": "growth", "setting": "[2]", "result": 96.8, "unit": "%"}, {"measurement": "growth", "setting": "[3]", "result": 88.4, "unit": "%"}, {"measurement": "growth", "setting": "[4]", "result": 91.2, "unit": "%"}, {"measurement": "growth", "setting": "[5]", "result": 98.2, "unit": "%"}, {"measurement": "growth", "setting": "[6]", "result": 87.6, "unit": "%"}, {"measurement": "growth", "setting": "[7]", "result": 87, "unit": "%"}, {"measurement": "growth", "setting": "[8]", "result": 81.1, "unit": "%"}, {"measurement": "growth", "setting": "[9]", "result": 94.6, "unit": "%"}, {"measurement": "growth", "setting": "[10]", "result": 103, "unit": "%"}]}
{"smiles": "COc1ccc(NC(=O)/C=C(C)/C=C/C=C(C)/C=C/C2=C(C)CCCC2(C)C)cc1", "values": [{"measurement": "growth", "setting": "[1]", "result": 72.5, "unit": "%"}, {"measurement": "growth", "setting": "[2]", "result": 72.4, "unit": "%"}, {"measurement": "growth", "setting": "[3]", "result": 66.3, "unit": "%"}, {"measurement": "growth", "setting": "[4]", "result": 110, "unit": "%"}, {"measurement": "growth", "setting": "[5]", "result": 26.3, "unit": "%"}, {"measurement": "growth", "setting": "[6]", "result": 63.1, "unit": "%"}, {"measurement": "growth", "setting": "[7]", "result": 110, "unit": "%"}, {"measurement": "growth", "setting": "[8]", "result": 77.4, "unit": "%"}, {"measurement": "growth", "setting": "[9]", "result": 68.4, "unit": "%"}, {"measurement": "growth", "setting": "[10]", "result": 105, "unit": "%"}]}
{"smiles": "COC(c1ccccc1)C(Br)C(=O)c1ccccc1", "note": "(stereo not given)", "values": [{"measurement": "growth", "setting": "[1]", "result": 90.7, "unit": "%"}, {"measurement": "growth", "setting": "[2]", "result": 106, "unit": "%"}, {"measurement": "growth", "setting": "[3]", "result": 86.5, "unit": "%"}, {"measurement": "growth", "setting": "[4]", "result": 96.3, "unit": "%"}, {"measurement": "growth", "setting": "[5]", "result": 95.1, "unit": "%"}, {"measurement": "growth", "setting": "[6]", "result": 91.3, "unit": "%"}, {"measurement": "growth", "setting": "[7]", "result": 94.1, "unit": "%"}, {"measurement": "growth", "setting": "[8]", "result": 84.9, "unit": "%"}, {"measurement": "growth", "setting": "[9]", "result": 97.8, "unit": "%"}, {"measurement": "growth", "setting": "[10]", "result": 102, "unit": "%"}]}
{"smiles": "CCc1ccc(C(=Nc2ccc(N(C)C(=O)CN3CCN(C)CC3)cc2)c2c(O)[nH]c3ccc(C(=O)OC)cc23)cc1", "values": [{"measurement": "growth", "setting": "[1]", "result": "-73.2% (active)"}, {"measurement": "growth", "setting": "[2]", "result": "-66.3% (active)"}, {"measurement": "growth", "setting": "[3]", "result": "-97.3% (active)"}, {"measurement": "growth", "setting": "[4]", "result": "-84.9% (active)"}, {"measurement": "growth", "setting": "[5]", "result": "-75.1% (active)"}, {"measurement": "growth", "setting": "[6]", "result": "-60.9% (active)"}, {"measurement": "growth", "setting": "[7]", "result": "-98.1% (active)"}, {"measurement": "growth", "setting": "[8]", "result": "-57.5% (active)"}, {"measurement": "growth", "setting": "[9]", "result": "-93.9% (active)"}, {"measurement": "growth", "setting": "[10]", "result": "-87.3% (active)"}]}
{"smiles": "COC1=C(OC)C(=O)c2ccccc2C1=O", "values": [{"measurement": "growth", "setting": "[1]", "result": 101, "unit": "%"}, {"measurement": "growth", "setting": "[2]", "result": 107, "unit": "%"}, {"measurement": "growth", "setting": "[3]", "result": 72.7, "unit": "%"}, {"measurement": "growth", "setting": "[4]", "result": 102, "unit": "%"}, {"measurement": "growth", "setting": "[5]", "result": 89.9, "unit": "%"}, {"measurement": "growth", "setting": "[6]", "result": 82.3, "unit": "%"}, {"measurement": "growth", "setting": "[7]", "result": 13.6, "unit": "%"}, {"measurement": "growth", "setting": "[8]", "result": 101, "unit": "%"}, {"measurement": "growth", "setting": "[9]", "result": 63.4, "unit": "%"}, {"measurement": "growth", "setting": "[10]", "result": 101, "unit": "%"}]}
